Results filed as inconclusive are left out. Active and inactive are the calls of the source. Unless noted, calls follow the shape of the dose curve; as a rule, active = well fitted inhibition curve with a large enough effect; inconclusive = small, poorly fitted or top-dose-only effect; inactive = no such curve, though single readings can be large or run the other way.
Tests used:
[1] = qHTS profiling of the MIPE4 collection as inhibitors of Plasmodium falciparum (HB3) proliferation (AID 743347; call rule not given here;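 also: plate controls were DMSO vehicle wells for no effect and artemisinin wells for full effect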); details: P. falciparum HB3 in erythrocytes, SYBR Green DNA, 72 h; at 28.5 µM (top of the series) unless noted
Outline: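 Erythrocytes infected with P. falciparum (0.3% parasitemia, 2.5% hematocrit) incubated with compounds 72 h at 37 C, 5% CO2. Lysis with saponin/Triton buffer containing SYBR Green I, overnight at room temperature in the dark; DNA fluorescence (485/535 nm) normalised to 0.29 uM artemisinin and DMSO.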

[2] = High-throughput drug toxicity screening in the BPDCN cell line Gen2.2 (AID 1224824; call rule not given here;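 also: cells exposed to compounds for 48 h before reading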); details: Gen2.2 BPDCN cells; at 45.8 µM (top of the series) unless noted
Outline: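 CellTiter-Glo luminescence after 48 h compound exposure of Gen2.2 cells; percent activity set with DMSO as 100% and bortezomib (9.2 uM final) as 0%. Cells seeded at 500 per well, RPMI + 10% FBS, 37 °C.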

[3] = High-throughput drug toxicity screening in the BPDCN cell line Cal-1 (AID 1224825; call rule not given here); details: Cal-1 BPDCN cell viability, qHTS; at 45.8 µM (top of the series) unless noted
Outline: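 Exponentially growing Cal-1 cells, 500 per well in phenol red-free RPMI with 10% FBS, were exposed to compounds for 48 h at 37 °C, 5% CO2. Viability was read by CellTiter-Glo luminescence and normalised to DMSO (100%) and 9.2 uM bortezomib (0%).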

[4] = qHTS assay for measurement of the activity of small molecule inhibitors on Zika virus induced Caspase-3 activity in human iPSC derived neural progenitor cells (hNPCs) (AID 1224857); also: nearly all actives have a fitted effect of over 65% in size; also: potency is read from the fitted curve at half-maximal effect
Outline: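 Caspase-3/7 induction by a 6-hour ZIKV infection was quantified with a luminescent Caspase-Glo 3/7 reagent incubated 30 minutes at room temperature. Compounds were preincubated with hNPCs for 1 hour; inhibition was calculated against uninfected and infected control wells.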

[5] = qHTS assay for measurement of the activity of small molecule inhibitors on Zika virus induced Caspase-3 activity in human astrocytoma cells (AID 1224859);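 also: plate controls were ZIKV-infected untreated cells for no effect and uninfected cells for full effect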
Outline: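 In SNB-19 cells plated at 250 cells/well and grown 16-20 h, compounds were applied 1 h before ZIKV (2 FFU/cell). Six hours later caspase-3/7 luminescence was recorded.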

[6] = qHTS Screen of the MIPE 4.0 Collection Against Ewings Sarcoma (TC71) (AID 1259253); also: nearly all actives have a fitted effect of over 40% in size; also: potency is read from the fitted curve at half-maximal effect
Outline: (§1)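 Here, cells in 5% FBS RPMI were exposed for two days (48 h) to compound dilutions added four hours after plating. ATP-based CellTiter-Glo luminescence measured viability, normalized to vehicle and no-cell blanks.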

[7] = qHTS Screen of the MIPE 4.0 Collection Against Ewings Sarcoma (EW8) (AID 1259255); also: nearly all actives have a fitted effect of over 35% in size; also: potency is read from the fitted curve at half-maximal effect;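 as to viability: 100% = DMSO-treated cells and 0% = medium-only wells without cells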
Outline: as §1

[8] = qHTS Screen of the MIPE 4.0 Collection Against Ewings Sarcoma (RDES) (AID 1259252); also: nearly all actives have a fitted effect of over 35% in size; also: potency is read from the fitted curve at half-maximal effect
Outline: as §1

Row | SMILES | growth, % of control [1] [%] | cell viability, % of control (lower = more cytotoxic) [2] [%] | viability (% of control) [3] [%] | Potency [4] | Potency [5] | Potency [6] | Potency [7] | Potency [8]
1 | N#CC[C@H](C1CCCC1)n1cc(-c2ncnc3[nH]ccc23)cn1 | 40.5 | 230 | 56.3 | inactive | inactive | 20.9 µM (active) | 16.6 µM (active) | –
2 | CCCS(=O)(=O)Nc1ccc(F)c(C(=O)c2c[nH]c3ncc(-c4ccc(Cl)cc4)cc23)c1F | 15.2 | 453 | 99.1 | inactive | inactive | 14.8 µM (active) | – | 13.2 µM (active)
3 | COc1cc2nccc(Oc3ccc(NC(=O)NC4CC4)c(Cl)c3)c2cc1C(N)=O | 19.2 | 10.1 | 5.43 | inactive | inactive | 1.05 µM (active) | 0.469 µM (active) | –
4 | O=C(Nc1cccnc1)N1CCC(Cc2cccc(Oc3ccc(C(F)(F)F)cn3)c2)CC1 | 5.3 | 147 | 52.7 | inactive | inactive | 16.6 µM (active) | – | 18.7 µM (active)
5 | COc1c(Cl)cc2c([nH]c3cnccc32)c1NC(=O)c1cccnc1C | 4.33 | 41.9 | 77.1 | inactive | inactive | – | – | 0.59 µM (active)
6 | Cn1cnc([N+](=O)[O-])c1Sc1ncnc2nc[nH]c12 | 45.9 | 16.2 | 93.1 | inactive | inactive | 1.18 µM (active) | 4.69 µM (active) | –
7 | O=c1[nH]c(-c2ccc(C(F)(F)F)cc2)nc2c1CSCC2 | 86.7 | 117 | 114 | inactive | inactive | – | 20.9 µM (active) | 23.5 µM (active)
8 | CCn1cc(C(=O)O)c(=O)c2cc(F)c(N3CCNC(C)C3)c(F)c21 (stereo not drawn) | 91.5 | 176 | 107 | inactive | inactive | inactive | inactive | –
9 | CN(C)C(=O)c1ccc(S(=O)(=O)c2ccc(NC(=O)[C@@](C)(O)C(F)(F)F)c(Cl)c2)cc1 | 62 | 41.1 | 20.3 | inactive | inactive | 18.7 µM (active) | inactive | 20.9 µM (active)
10 | COc1cc2c(cc1OC)CN(CCc1ccc(NC(=O)c3cccc4c(=O)c5cccc(OC)c5[nH]c34)cc1)CC2 | 4.23 | 238 | 104 | inactive | inactive | 20.9 µM (active) | – | 10.5 µM (active)
11 | O=c1n(CCCN2CCN(c3cccc(Cl)c3)CC2)nc2ccccn12 | 92.5 | 165 | 100 | inactive | inactive | inactive | inactive | inactive
12 | COc1ccc(C2=N[C@H](c3ccc(Cl)cc3)[C@H](c3ccc(Cl)cc3)N2C(=O)N2CCNC(=O)C2)c(OC(C)C)c1 | 12.4 | 4.67 | 4.23 | inactive | inactive | 16.6 µM (active) | 5.26 µM (active) | 18.7 µM (active)
13 | CC(C)C[C@H](NC(=O)[C@@H](O)[C@H](N)Cc1ccccc1)C(=O)O | 6.17 | 103 | 38.3 | inactive | inactive | 26.4 µM (active) | – | 23.5 µM (active)
14 | NCCCC(N)(C(=O)O)C(F)F (stereo not drawn) | 107 | 77.2 | 47.4 | inactive | inactive | inactive | inactive | inactive
15 | Cc1ccccc1C(OCCN(C)C)c1ccccc1 (stereo not drawn) | 87.3 | 149 | 93 | inactive | inactive | inactive | inactive | inactive
16 | CN(C(=O)c1ccc(F)cc1C(F)(F)F)C1CCN(c2nnc(-c3ccnn3C)c3ccccc23)CC1 | 21.1 | 13.6 | 80.2 | inactive | inactive | – | – | 20.9 µM (active)
17 | Oc1ccc(C2CNCCc3c2cc(O)c(O)c3Cl)cc1 (stereo not drawn) | 7.76 | 156 | 66.9 | inactive | inactive | inactive | inactive | inactive
18 | COCC(=O)NCC=Cc1ccc2ncnc(Nc3ccc(Oc4ccc(C)nc4)c(C)c3)c2c1 | 9.14 | 222 | 20.7 | inactive | inactive | 23.5 µM (active) | – | 20.9 µM (active)
19 | Cc1[nH]c(=O)c(C#N)cc1-c1ccncc1 | 9.94 | 244 | 23 | inactive | inactive | inactive | inactive | inactive
20 | OC(CN1CCC(Cc2ccc(F)cc2)CC1)c1ccc(Cl)cc1 (stereo not drawn) | 46.6 | 156 | 99.3 | inactive | inactive | inactive | inactive | –
21 | N=c1nc(N2CCCCC2)cc(N)n1O | 3.91 | 450 | 106 | inactive | inactive | inactive | inactive | –
22 | Cc1csc(NC(=O)c2sc3nc4c(c(C(F)(F)F)c3c2N)CCC4)n1 | 78.3 | 36.4 | 93.3 | 23.5 µM (active) | inactive | 4.18 µM (active) | 13.2 µM (active) | –
23 | COc1ccc(-c2oc3cc(OC)ccc3c2C(=O)c2ccc(C#N)cc2)cc1 | 16.7 | 84.5 | 19.6 | inactive | inactive | – | inactive | inactive
24 | Clc1ccc(Nc2nnc(Cc3ccncc3)c3ccccc23)cc1 | 53.1 | 117 | 68.2 | inactive | inactive | 20.9 µM (active) | – | 2.96 µM (active)
25 | Cc1cc2c(C(C)C)c(O)c(O)c(C=O)c2c(O)c1-c1c(C)cc2c(C(C)C)c(O)c(O)c(C=O)c2c1O | 14.8 | 14.5 | 6.4 | inactive | inactive | 13.2 µM (active) | 11.8 µM (active) | 10.5 µM (active)
26 | CN1CCN(CCCN2c3ccccc3Sc3ccc(C(F)(F)F)cc32)CC1 | 83 | 55.3 | 77.3 | inactive | inactive | 10.5 µM (active) | 23.5 µM (active) | –
27 | Cc1cnc(NC(=O)C2=C(O)c3ccccc3S(=O)(=O)N2C)s1 | 78.1 | 60.9 | 96.3 | inactive | inactive | inactive | inactive | –
28 | Clc1cccc(Cl)c1NC1=NCCN1 | 70.5 | 144 | 113 | inactive | inactive | inactive | inactive | inactive

— PubChem BioAssay (NCATS)
